In all, about 360,000 compounds went through this assay and about 3,500 (0.97%) were called active. This excerpt belongs to a sample that is enriched for actives. Values without a mark were called inactive.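 The calls were made as follows: active = activation above a per-plate cutoff, the mean activation of sample wells on that plate plus 3 SD (cut at about 8% in these data); inactive = the rest.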
The compounds below were run against Melanocortin receptor 4 (Homo sapiens) (UniProt P32245) (assay: MC4R agonists recruiting beta-arrestin, primary screen, cell-based, luminescence, agonist arm of biased-ligand search (AID 540308)). Conditions: U2OS MC4R beta-arrestin complementation, at 8.9 µM, stronger effect = higher value, percent of melanotan II response, DMSO zero.
Sequence of Melanocortin receptor 4 (Homo sapiens) (P32245 whole entry, looked up): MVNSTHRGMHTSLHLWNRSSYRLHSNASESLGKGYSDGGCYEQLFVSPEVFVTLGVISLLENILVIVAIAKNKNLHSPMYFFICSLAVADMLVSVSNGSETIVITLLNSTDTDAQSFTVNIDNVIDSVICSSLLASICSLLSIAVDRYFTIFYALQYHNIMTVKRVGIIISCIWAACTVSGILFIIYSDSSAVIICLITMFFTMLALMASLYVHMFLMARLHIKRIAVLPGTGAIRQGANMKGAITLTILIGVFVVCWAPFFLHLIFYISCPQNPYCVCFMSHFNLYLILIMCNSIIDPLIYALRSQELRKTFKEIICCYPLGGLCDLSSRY
In the case of `O=C(CCCN1C(=O)/C(=C/c2cccs2)SC1=S)Nc1ccc(O)cc1`, the activation is reported as 20.4% (active). Work on `CCN(CCN(C)C)C(=O)c1ccc2nc(C)c(N(C)C(=O)CCc3ccccc3)n2c1` yielded an activation of 0.87%. In the case of `CCCCCC(=O)N1C[C@H](O)[C@@H](n2cc(COC(=O)c3ccccc3)nn2)C[C@@H]1c1ccc(C)cc1`, the activation is reported as 0.09%. In the case of `CC1(Oc2cccc(F)c2)CCN(Cc2ccccc2OC(F)F)C1` (stereo not drawn), the activation is reported as -1.66%. `Cc1ccc(NC(=O)Nc2ccccc2)c(Br)c1` was tested, and the activation was 21.9% (active). `CC(C)Oc1cc(F)ccc1-c1cc(C(=O)Nc2ccc(F)cc2)[nH]n1` showed an activation of -0.4%. For `COc1ccc(S(=O)(=O)N/N=C\c2ccc(OC)c(COc3ccc(C)cc3[N+](=O)[O-])c2)cc1`, the activation was 12.8% (active). `CCc1nc2ccc(C(=O)NC3CCN(Cc4ccccc4)CC3)cn2c1N(C)CCN1CCOCC1` gave an activation of -0.77%. Work on `COc1ccc(NC(=O)C2(C)Cc3c(-c4cccc(NC(C)=O)c4)ccnc3O2)cc1` (stereo not drawn) yielded an activation of -0.48%. Compound `COc1cccc(/C=C2\SC(=S)N(CCCC(=O)N3CCOCC3)C2=O)c1` has an activation of -0.8%. For `O=C(NCc1cccnc1)c1cccnc1Sc1ccc(Cl)cc1`, the activation was 1.65%. In the case of `COC(=O)c1sccc1NC(=O)CCC1CCCC1`, the activation is reported as 10.9% (active). `OC[C@H]1O[C@@H](c2nc(-c3nc(-c4ccc(F)cc4)no3)cs2)[C@H](O)[C@@H](O)[C@H]1O` showed an activation of -1.58%. With `Cc1ccc2nc(-c3ccccn3)cc(C(=O)Nc3ccc4c(c3)OCO4)c2c1` the activation was 8.55% (active). With `COC(=O)c1cc(S(=O)(=O)N2CCN(c3cc(C)ccc3C)CC2)c[nH]1` the activation was 9.07% (active). In the case of `Clc1ccccc1Nc1nc(NCc2cccs2)nc2ccsc12`, the activation is reported as 15.7% (active). `CCCCNc1c(-c2ccc(OC)c(Sc3ccc(OC)cc3)c2)nc2ccc(Cl)cn12` showed an activation of -1.91%. `C=CCC(NC(=O)Cc1ccccc1)C(=O)NCCC` (stereo not drawn) showed an activation of -0.94%. Compound `CCCNC(=O)C1(C)CCN(C(=O)c2ccccc2OC(F)(F)F)C1` (stereo not drawn) has an activation of 0.4%. For `O=C(CCCCCn1c(=S)[nH]c2cc3c(cc2c1=O)OCO3)N1CCN(c2ccc(F)cc2)CC1`, the activation was 13.7% (active). For `Cc1ccsc1/C=N/NC(=O)Cc1cc(=O)[nH][nH]1`, the activation was -1.77%. Work on `Cc1[nH]c2ccccc2c1C(=O)COC(=O)c1c(-c2ccccc2)noc1C` yielded an activation of -0.48%. With `CCCNC(=O)c1cc(C2CCCCN2C(=O)OC)on1` (stereo not drawn) the activation was -0.19%. `O=C(COC(=O)c1cccc(Br)c1)Nc1cccc2c1C(=O)c1ccccc1C2=O` was tested, and the activation was 22.1% (active). For `CC1(C(=O)Nc2ccccc2Br)CCN1C(=O)CC1CC1` (stereo not drawn), the activation was 1%. `CC1(C(=O)Nc2cccc3c2CCCC3)CCN1C(=O)C1(c2ccccc2)CC1` (stereo not drawn) gave an activation of 1.08%. `COc1cccc(-c2ccc3c(c2)N(Cc2ccccc2OC)C(=O)C(C)S3)c1` (stereo not drawn) showed an activation of 0.04%. `COc1ccc(C(NC(=O)C2CCN(CCCc3ccccc3)CC2)c2cccs2)cc1` (stereo not drawn) was tested, and the activation was 0.65%. With `CCN(CC(=O)Nc1ccccc1C(=O)NC1CC1)Cc1cccs1` the activation was -0.58%. In the case of `CC(OC(=O)c1ccc([N+](=O)[O-])cc1)C(=O)NCC1CCCCC1` (stereo not drawn), the activation is reported as -1.32%. For `Cc1ccc(Nc2nnc(SCc3ccccc3)s2)cc1`, the activation was 16.6% (active). With `COc1cc(SC)ccc1C(=O)Nc1nc(C)cs1` the activation was -0.94%. With `CN(C)c1cccc(NC(=O)c2ccc(-c3ccc(F)c(F)c3)c3ccoc23)c1` the activation was 0.91%. In the case of `COc1ccc(C(=O)N2CCCCC2c2cc(C(=O)Nc3ccccc3)no2)cc1` (stereo not drawn), the activation is reported as -1.46%. With `COCCCNC(=O)c1cccc2c(-c3ccc(O)c(OC)c3)coc12` the activation was 0.52%. In the case of `Cc1ccc(C2(C(F)(F)F)N=C3Sc4cc(C)cc(C)c4N3C(=O)N2)cc1` (stereo not drawn), the activation is reported as -0.99%. For `C=CCn1c(SCC(=O)c2ccc(Br)cc2)nnc1C(C)NC(=O)Cc1ccc(OC)cc1` (stereo not drawn), the activation was 9.94% (active). Work on `COc1ccc(-c2cc(NC=O)c3ncc(-c4cccc(C(=O)N(C)C)c4)n3c2)c(OC)c1` yielded an activation of 5.89%. `COc1cc(NC(=O)c2cccs2)ccc1NC(=O)c1ccccc1Cl` gave an activation of 0.56%. Work on `CC(C)(C)c1nnc2sc(SCC(O)=C(C#N)c3nc4ccccc4[nH]3)nn2c1=O` yielded an activation of -0.79%. `O=C(Nc1ccc(Cl)cc1)C1Cc2c(-c3ccc4c(c3)OCO4)ccnc2O1` (stereo not drawn) gave an activation of 1.36%. Compound `Nc1nnn(CC(=O)N/N=C/c2ccccc2)n1` has an activation of -0.81%. With `COC(=O)Cn1nc(-c2ccccc2)c2cc(Cl)ccc21` the activation was -2.4%. `Cc1ccc(/C=N/NC(=O)COc2ccccc2-c2ccccc2)cc1` was tested, and the activation was 1.38%. In the case of `COc1ccccc1NC(=O)Nc1nc(CC(=O)Nc2ccccc2F)cs1`, the activation is reported as -1.3%. With `COc1cc2ccccc2cc1C(=O)Nc1ccncc1` the activation was -0.89%. Work on `CCOCC(=O)Nc1cc(OC)c(Cl)cc1OC` yielded an activation of -0.35%. `Cc1ccc(Nc2nc(N)nc(CSc3nnc(C)s3)n2)cc1` gave an activation of -0.99%. In the case of `O=C(NCCCNC(=O)c1ccccc1Cl)c1cnccn1`, the activation is reported as 0.85%. Compound `Cn1c(-c2ccc(F)cc2)cnc1SCC(=O)NCc1ccco1` has an activation of -1.34%. `CC1(C)CN(Cc2cccnc2)C(=O)[C@H]1CC(=O)Nc1ccc(Br)cc1` was tested, and the activation was -2.67%. For `OC(c1ccccc1)c1nc(-c2cnc3ccccc3c2)cs1` (stereo not drawn), the activation was -1.73%. With `OC[C@@H]1CN(Cc2ccc(-c3ccccc3)cc2)C[C@H](n2cnc3c(NC4CCCC4)ncnc32)O1` the activation was 5.7%. With `CSc1nc2sc3c(c2c(=O)[nH]1)CCc1ccccc1-3` the activation was 12.4% (active). `COc1cccc(C(O)c2ncc(-c3ccc4ccccc4c3)[nH]2)c1` (stereo not drawn) showed an activation of -2.03%. Work on `COc1ccc(-c2coc3c(C(=O)NC(C)C)cccc23)c(C)c1` yielded an activation of 0.44%. Work on `COc1cc(/C=C/C(=O)OCC(=O)c2ccccc2)cc(OC)c1OC` yielded an activation of -2.53%. `Nc1nc(CSc2nnnn2-c2ccccc2)nc(Nc2ccccc2)n1` showed an activation of 3.67%. In the case of `O=C(CSc1nc2cccc(F)c2c(=O)n1-c1ccccc1)Nc1ccc2c(c1)CCC2`, the activation is reported as 1.04%. With `Cc1ccc([C@H]2C[C@H](O)[C@@H](n3cc(COC(=O)c4ccccc4)nn3)CN2C(=O)C2CCCCC2)cc1` the activation was 9.82% (active). With `OC(c1ccc(Cl)c(F)c1)c1ncc(-c2ccccc2Cl)[nH]1` (stereo not drawn) the activation was 5.44%. Work on `COCCN(CC(=O)Nc1ccccc1C)S(=O)(=O)c1ccc(S(=O)(=O)N2CCCC2)cc1` yielded an activation of -3.53%. Compound `CCCN=C1N(C)C[C@@H]2[C@@H]3C(=O)N(Cc4ccccc4)C(=O)[C@@H]3[C@](C)(C(=O)OC)N12` has an activation of -1.43%. With `O=C(COC(=O)c1ccc[nH]c1=O)Nc1ccc2c(c1)OC(F)(F)O2` the activation was -2.05%. `Clc1ccc(-c2cccc3nccn23)cc1` showed an activation of -0.44%. For `CSc1ccc(/C=N\NC(=O)COc2ccc(Cl)cc2Br)cc1`, the activation was 36.4% (active). `CN(C)CCNC(=O)c1ccc(-c2cn3c(-c4ccc(Oc5ccccc5)cc4)cnc3cn2)cc1` was tested, and the activation was 1.4%. For `Cc1ccc(Cc2cnc(N)s2)o1`, the activation was 0.06%. Work on `CCCCc1ccc(S(=O)(=O)NC(=O)C2(C)CCN2C(=O)c2ccccc2)cc1` (stereo not drawn) yielded an activation of 0.97%. With `COc1ccc(Br)c(Cn2c(C)c(C(=O)NCc3cccs3)sc2=O)c1` the activation was 0.68%. For `COC(=O)c1ccc(Sc2ccc(F)cc2)c(N)c1`, the activation was -1.17%. For `CC1(C(=O)NS(=O)(=O)c2cccc(F)c2)CCN1C(=O)Cc1cc(F)ccc1F` (stereo not drawn), the activation was -0.76%. Compound `O=C(NCc1ccccc1Cl)c1csc([C@@H]2O[C@H](CO)[C@@H](O)[C@H]2O)n1` has an activation of -0.25%. `COc1ccccc1Nc1ncnc2c1oc1ccccc12` showed an activation of 0.07%. Compound `CCc1cccc(NC(=S)N(CCN(C)C)C2CCN(C(C)C)CC2)c1` has an activation of -0.19%. `CNc1cnc(-c2cc(OC)c(OC)c(OC)c2)cn1` showed an activation of 0.24%. `COc1ccc(Cc2nnc(NC(=O)c3ccc(OC)cc3OC)s2)cc1` was tested, and the activation was 16.6% (active). For `COc1cc(/C=N/NC(=O)Nc2ccccc2)ccc1OCCOc1ccccc1C`, the activation was 21.2% (active). For `Cc1ccc2nc(-c3ccc(SCC(=O)Nc4cc(C)on4)nc3)[nH]c2c1`, the activation was -0.33%. `COc1cc(/C=C(/NC(=O)c2ccccc2)C(=O)Nc2cccc(O)c2)c([N+](=O)[O-])cc1OC` gave an activation of 0.1%. In the case of `Cc1ccc(NC(=O)c2sc3nc(N)c(C#N)cc3c2N)cc1`, the activation is reported as 7.55%. `O=C(Nc1ccccc1)c1ccccc1Br` was tested, and the activation was 0.3%. In the case of `C/C(=N\NC(=O)COc1c(C)cccc1C)c1cccs1`, the activation is reported as 12.1% (active). `COc1ccc(Nc2ncnc3sc(-c4ccccc4)cc23)c(OC)c1` was tested, and the activation was 10.6% (active). With `CCN(CC)CCN(C(=O)c1ccc2c(c1)CCCC2)c1nc2c(OC)cccc2s1` the activation was 5.13%. In the case of `N#Cc1cccc(NC(=O)c2cc(C3CCCCN3C(=O)CCc3ccccc3)on2)c1` (stereo not drawn), the activation is reported as -1.43%. In the case of `CCCNC(=O)C1(C)CCN1C(=O)Cc1ccc(-c2ccccc2)cc1` (stereo not drawn), the activation is reported as -0.78%. In the case of `Cc1cc(=O)oc2c3c(cc(OCC(=O)NCC(O)c4ccccc4)c12)OC(C)(C)CC3` (stereo not drawn), the activation is reported as 2.2%.
